# Publication PMC7862700, “An all-to-all approach to the identification of sequence-specific readers for epigenetic DNA modifications on cytosine”
# Tests used:
# Assay in all cases: DAPPL (digital affinity profiling via proximity ligation, sequencing); 10 mM Tris-HCl pH 7.5, 50 mM NaCl, 1 mM DTT, 4% glycerol, room temperature, 30 min; GST-TFs on glutathione beads, 16-mer random dsDNA library, 0.1% formaldehyde crosslink after washing; high values mean tight binding
# FLI1 = target: T1, FLI1 (Homo sapiens, UniProt Q01543 1-452); conditions: protein: recombinant; tags: N-terminal GST; dsDNA, one strand shown
# T1 sequence: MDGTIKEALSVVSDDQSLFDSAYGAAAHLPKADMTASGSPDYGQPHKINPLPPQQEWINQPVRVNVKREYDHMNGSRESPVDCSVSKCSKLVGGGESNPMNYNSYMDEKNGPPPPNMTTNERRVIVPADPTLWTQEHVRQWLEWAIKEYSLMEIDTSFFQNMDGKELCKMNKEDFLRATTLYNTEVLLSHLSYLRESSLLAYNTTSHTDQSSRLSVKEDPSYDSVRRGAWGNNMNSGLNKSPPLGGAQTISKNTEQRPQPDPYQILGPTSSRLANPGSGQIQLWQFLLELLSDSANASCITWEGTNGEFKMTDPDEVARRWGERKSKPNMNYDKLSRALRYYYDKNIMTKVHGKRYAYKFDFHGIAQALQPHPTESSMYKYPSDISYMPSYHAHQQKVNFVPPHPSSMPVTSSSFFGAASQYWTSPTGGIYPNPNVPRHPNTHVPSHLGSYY
# Method in brief: (§1)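 After expression in yeast as GST fusions, human transcription factors were bound to glutathione beads, DNA-barcoded and mixed with a tag-only sample. The pools were incubated with 200 nmole of a 16-mer random double-stranded DNA library in Tris/NaCl/DTT/glycerol buffer (30 min, room temperature), washed and crosslinked with 0.1% formaldehyde. Proximity ligation with BsaI/T4 ligase ran for 1 h at 37 °C, before PCR amplification and sequencing on an Illumina NextSeq500. Binding signal is a hexamer's read frequency for a factor divided by its frequency for the tag-only sample.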
# ELK1 = target: T2, ELK1 (Homo sapiens, UniProt P19419 1-428); conditions: protein: recombinant; tags: N-terminal GST; dsDNA, one strand shown
# T2 sequence: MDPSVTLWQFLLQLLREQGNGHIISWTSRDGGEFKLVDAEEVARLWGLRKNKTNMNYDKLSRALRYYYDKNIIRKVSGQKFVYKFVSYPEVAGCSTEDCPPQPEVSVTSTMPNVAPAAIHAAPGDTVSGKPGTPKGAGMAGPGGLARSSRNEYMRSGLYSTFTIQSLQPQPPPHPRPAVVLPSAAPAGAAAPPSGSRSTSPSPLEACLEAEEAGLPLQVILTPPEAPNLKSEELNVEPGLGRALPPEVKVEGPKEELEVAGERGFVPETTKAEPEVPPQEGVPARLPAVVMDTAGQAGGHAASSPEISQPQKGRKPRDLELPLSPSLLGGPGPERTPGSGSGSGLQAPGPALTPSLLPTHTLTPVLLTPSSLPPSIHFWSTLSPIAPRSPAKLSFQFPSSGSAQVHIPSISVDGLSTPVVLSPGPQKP
# Method in brief: as §1
# GABPA = target: T3, GABPA (Homo sapiens, UniProt Q06546 1-454); conditions: protein: recombinant; tags: N-terminal GST; dsDNA, one strand shown
# T3 sequence: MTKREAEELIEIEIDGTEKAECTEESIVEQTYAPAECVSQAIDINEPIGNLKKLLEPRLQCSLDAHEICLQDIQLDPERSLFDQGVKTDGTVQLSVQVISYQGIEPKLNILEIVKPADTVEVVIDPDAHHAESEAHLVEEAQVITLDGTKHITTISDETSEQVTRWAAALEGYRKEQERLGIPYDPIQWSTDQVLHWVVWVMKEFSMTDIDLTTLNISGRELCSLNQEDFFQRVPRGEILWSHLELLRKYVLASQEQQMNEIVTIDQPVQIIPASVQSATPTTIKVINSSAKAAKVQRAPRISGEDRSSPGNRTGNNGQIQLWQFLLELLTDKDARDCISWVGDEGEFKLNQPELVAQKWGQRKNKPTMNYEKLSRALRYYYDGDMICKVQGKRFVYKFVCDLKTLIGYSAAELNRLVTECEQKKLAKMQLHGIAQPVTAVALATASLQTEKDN
# Method in brief: as §1
# ERG = target: T4, ERG (Homo sapiens, UniProt P11308 1-479); conditions: protein: recombinant; tags: N-terminal GST; dsDNA, one strand shown
# T4 sequence: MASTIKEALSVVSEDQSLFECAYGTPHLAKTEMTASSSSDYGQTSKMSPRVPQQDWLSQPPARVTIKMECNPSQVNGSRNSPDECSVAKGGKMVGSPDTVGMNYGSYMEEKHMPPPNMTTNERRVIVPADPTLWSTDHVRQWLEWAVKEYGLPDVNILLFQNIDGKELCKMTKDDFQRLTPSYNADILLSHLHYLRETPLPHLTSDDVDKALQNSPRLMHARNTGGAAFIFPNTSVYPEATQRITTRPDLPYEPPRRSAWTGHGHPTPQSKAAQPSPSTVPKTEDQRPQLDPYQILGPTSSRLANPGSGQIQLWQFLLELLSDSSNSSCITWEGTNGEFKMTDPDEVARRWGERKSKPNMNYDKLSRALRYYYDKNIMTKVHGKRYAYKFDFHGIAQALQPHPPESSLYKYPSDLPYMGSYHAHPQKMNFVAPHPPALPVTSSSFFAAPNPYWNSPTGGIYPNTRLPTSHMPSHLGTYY
# Method in brief: as §1
# ELF1 = ELF1 (Homo sapiens, UniProt P32519 1-619); conditions: protein: recombinant; tags: N-terminal GST; dsDNA, one strand shown
# Method in brief: as §1
# EHF = target: T5, EHF (Homo sapiens, UniProt Q9NZC4 1-300); conditions: protein: recombinant; tags: N-terminal GST; dsDNA, one strand shown
# T5 sequence: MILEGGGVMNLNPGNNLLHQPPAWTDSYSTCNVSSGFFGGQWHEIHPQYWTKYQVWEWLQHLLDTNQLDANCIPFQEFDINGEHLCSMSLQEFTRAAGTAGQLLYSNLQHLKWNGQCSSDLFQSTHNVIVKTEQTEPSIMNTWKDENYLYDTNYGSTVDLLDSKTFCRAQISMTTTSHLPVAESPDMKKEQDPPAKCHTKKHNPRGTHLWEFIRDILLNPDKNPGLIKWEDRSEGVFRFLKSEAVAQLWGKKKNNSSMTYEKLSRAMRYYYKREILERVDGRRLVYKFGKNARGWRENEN
# Method in brief: as §1
# SPI1 = SPI1 (Homo sapiens, UniProt P17947 1-270); conditions: protein: recombinant; tags: N-terminal GST; dsDNA, one strand shown
# Method in brief: as §1
# SPIB = SPIB (Homo sapiens, UniProt Q01892 1-262); conditions: protein: recombinant; tags: N-terminal GST; dsDNA, one strand shown
# Method in brief: as §1
# ELK3 = target: T6, ELK3 (Homo sapiens, UniProt P41970 1-407); conditions: protein: recombinant; tags: N-terminal GST; dsDNA, one strand shown
# T6 sequence: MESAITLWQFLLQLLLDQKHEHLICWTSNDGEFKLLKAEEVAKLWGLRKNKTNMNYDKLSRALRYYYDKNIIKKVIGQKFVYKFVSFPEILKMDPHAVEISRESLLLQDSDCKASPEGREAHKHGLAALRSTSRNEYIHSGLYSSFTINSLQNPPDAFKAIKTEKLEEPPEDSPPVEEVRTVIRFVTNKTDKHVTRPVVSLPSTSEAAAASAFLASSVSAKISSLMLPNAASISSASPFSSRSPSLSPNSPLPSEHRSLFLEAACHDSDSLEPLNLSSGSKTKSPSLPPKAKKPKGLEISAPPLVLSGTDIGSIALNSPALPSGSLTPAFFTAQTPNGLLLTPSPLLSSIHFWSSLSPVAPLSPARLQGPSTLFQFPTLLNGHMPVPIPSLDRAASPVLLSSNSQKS
# Method in brief: as §1
# FEV = target: T7, FEV (Homo sapiens, UniProt Q99581 1-238); conditions: protein: recombinant; tags: N-terminal GST; dsDNA, one strand shown
# T7 sequence: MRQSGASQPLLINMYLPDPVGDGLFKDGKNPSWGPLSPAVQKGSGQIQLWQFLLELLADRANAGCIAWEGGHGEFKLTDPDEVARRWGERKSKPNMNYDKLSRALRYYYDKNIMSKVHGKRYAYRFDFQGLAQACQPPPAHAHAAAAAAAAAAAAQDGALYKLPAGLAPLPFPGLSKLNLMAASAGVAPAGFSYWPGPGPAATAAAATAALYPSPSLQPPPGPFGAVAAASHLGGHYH
# Method in brief: as §1
# ETV5 = ETV5 (Homo sapiens, UniProt P41161 1-510); conditions: protein: recombinant; tags: N-terminal GST; dsDNA, one strand shown
# Method in brief: as §1
# HSF1 = HSF1 (Homo sapiens, UniProt Q00613 1-529); conditions: protein: recombinant; tags: N-terminal GST; chain copies: 3; dsDNA, one strand shown
# Method in brief: as §1
# SPIC = target: T8, SPIC (Homo sapiens, UniProt Q8N5J4 1-248); conditions: protein: recombinant; tags: N-terminal GST; dsDNA, one strand shown
# T8 sequence: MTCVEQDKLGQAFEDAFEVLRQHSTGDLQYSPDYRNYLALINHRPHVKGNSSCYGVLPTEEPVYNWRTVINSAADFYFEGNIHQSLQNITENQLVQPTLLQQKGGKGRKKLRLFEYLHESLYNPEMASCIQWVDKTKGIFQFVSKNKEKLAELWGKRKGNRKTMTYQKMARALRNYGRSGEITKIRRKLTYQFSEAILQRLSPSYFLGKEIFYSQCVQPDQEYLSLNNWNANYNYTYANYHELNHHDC
# Method in brief: as §1
# ELF4 = ELF4 (Homo sapiens, UniProt Q99607 1-663); conditions: protein: recombinant; tags: N-terminal GST; dsDNA, one strand shown
# Method in brief: as §1
# ELK4 = target: T9, ELK4 (Homo sapiens, UniProt P28324-2 1-405); conditions: protein: recombinant; tags: N-terminal GST; dsDNA, one strand shown
# T9 sequence: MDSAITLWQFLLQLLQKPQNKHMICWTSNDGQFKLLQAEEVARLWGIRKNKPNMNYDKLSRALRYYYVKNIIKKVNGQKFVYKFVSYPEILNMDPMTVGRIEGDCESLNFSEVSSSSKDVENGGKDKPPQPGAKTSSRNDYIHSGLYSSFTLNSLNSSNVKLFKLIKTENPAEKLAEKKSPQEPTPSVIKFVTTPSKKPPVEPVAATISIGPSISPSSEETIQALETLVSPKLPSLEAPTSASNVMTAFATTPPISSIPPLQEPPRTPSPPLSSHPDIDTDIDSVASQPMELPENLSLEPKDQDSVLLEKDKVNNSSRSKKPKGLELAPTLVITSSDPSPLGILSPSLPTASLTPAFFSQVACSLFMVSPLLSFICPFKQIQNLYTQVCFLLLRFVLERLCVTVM
# Method in brief: as §1
# ETV2 = target: T10, ETV2 (Homo sapiens, UniProt O00321 1-342); conditions: protein: recombinant; tags: N-terminal GST; dsDNA, one strand shown
# T10 sequence: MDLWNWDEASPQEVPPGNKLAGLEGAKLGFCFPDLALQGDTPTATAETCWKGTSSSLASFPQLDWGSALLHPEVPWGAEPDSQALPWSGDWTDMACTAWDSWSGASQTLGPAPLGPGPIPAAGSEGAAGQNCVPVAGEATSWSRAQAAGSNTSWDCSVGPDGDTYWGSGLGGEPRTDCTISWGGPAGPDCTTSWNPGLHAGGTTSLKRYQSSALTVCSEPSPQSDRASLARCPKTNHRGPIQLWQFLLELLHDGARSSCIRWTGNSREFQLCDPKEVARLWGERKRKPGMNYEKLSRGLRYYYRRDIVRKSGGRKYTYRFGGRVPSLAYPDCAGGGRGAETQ
# Method in brief: as §1
# ELF3 = target: T11, ELF3 (Homo sapiens, UniProt P78545 1-371); conditions: protein: recombinant; tags: N-terminal GST; dsDNA, one strand shown
# T11 sequence: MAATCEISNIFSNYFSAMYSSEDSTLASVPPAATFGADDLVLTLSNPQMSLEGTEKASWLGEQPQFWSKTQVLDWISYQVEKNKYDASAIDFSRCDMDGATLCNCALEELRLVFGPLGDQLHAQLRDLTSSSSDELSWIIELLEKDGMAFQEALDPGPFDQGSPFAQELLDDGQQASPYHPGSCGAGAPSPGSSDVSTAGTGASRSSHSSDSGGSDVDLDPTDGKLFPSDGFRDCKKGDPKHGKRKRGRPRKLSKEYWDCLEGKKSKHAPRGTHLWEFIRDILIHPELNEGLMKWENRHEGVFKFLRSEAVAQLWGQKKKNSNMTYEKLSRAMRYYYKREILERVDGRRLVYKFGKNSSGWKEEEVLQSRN
# Method in brief: as §1
# CRX = CRX (Homo sapiens, UniProt O43186 1-299); conditions: protein: recombinant; tags: N-terminal GST; dsDNA, one strand shown
# Method in brief: as §1
# ETV1 = ETV1 (Homo sapiens, UniProt P50549 1-477); conditions: protein: recombinant; tags: N-terminal GST; dsDNA, one strand shown
# Method in brief: as §1
# Sequence of SPIB (Q01892 whole entry): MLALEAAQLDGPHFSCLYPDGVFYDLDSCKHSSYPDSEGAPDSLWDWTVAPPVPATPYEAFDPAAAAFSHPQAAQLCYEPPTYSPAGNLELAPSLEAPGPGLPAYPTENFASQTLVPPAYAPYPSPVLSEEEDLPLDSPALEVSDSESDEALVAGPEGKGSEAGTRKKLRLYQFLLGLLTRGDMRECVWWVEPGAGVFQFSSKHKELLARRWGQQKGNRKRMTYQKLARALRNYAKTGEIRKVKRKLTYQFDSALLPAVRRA
# Sequence of ELF1 (P32519 whole entry): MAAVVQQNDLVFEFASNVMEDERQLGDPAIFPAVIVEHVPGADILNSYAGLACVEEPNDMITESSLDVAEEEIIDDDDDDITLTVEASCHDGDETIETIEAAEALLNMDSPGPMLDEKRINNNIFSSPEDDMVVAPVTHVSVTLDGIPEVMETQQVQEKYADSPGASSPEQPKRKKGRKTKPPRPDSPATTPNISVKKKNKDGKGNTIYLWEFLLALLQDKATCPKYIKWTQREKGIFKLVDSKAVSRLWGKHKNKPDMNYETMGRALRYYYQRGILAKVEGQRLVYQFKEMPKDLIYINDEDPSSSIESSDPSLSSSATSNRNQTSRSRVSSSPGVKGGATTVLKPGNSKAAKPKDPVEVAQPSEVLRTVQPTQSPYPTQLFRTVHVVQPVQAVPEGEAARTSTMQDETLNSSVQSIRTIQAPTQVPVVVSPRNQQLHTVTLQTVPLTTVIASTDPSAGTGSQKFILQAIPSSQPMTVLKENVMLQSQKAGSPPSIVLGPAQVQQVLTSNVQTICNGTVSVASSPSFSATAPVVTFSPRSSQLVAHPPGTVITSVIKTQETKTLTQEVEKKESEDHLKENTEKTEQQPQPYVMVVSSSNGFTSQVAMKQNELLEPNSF
# Sequence of ETV1 (P50549 whole entry): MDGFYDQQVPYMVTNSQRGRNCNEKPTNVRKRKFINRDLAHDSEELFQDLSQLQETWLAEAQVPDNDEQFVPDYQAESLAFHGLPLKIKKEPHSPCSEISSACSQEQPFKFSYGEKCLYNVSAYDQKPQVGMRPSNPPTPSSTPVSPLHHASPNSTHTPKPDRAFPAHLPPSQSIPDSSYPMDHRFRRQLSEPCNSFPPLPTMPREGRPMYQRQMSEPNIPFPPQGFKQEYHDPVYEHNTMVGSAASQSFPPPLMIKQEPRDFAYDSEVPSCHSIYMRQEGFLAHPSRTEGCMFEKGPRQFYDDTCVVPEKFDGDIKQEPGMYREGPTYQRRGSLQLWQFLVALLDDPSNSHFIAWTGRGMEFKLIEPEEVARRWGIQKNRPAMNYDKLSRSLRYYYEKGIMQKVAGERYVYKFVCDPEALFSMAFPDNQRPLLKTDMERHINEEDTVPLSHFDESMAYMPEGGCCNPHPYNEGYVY
# Sequence of CRX (O43186 whole entry): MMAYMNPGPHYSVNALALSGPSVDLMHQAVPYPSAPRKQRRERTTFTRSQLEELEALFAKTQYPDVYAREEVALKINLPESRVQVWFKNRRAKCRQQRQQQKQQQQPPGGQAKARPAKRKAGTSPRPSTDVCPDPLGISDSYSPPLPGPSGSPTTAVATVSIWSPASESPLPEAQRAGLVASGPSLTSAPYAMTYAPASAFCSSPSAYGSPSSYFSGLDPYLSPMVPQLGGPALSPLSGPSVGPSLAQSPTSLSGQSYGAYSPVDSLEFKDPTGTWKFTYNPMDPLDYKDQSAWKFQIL
# Sequence of ETV5 (P41161 whole entry): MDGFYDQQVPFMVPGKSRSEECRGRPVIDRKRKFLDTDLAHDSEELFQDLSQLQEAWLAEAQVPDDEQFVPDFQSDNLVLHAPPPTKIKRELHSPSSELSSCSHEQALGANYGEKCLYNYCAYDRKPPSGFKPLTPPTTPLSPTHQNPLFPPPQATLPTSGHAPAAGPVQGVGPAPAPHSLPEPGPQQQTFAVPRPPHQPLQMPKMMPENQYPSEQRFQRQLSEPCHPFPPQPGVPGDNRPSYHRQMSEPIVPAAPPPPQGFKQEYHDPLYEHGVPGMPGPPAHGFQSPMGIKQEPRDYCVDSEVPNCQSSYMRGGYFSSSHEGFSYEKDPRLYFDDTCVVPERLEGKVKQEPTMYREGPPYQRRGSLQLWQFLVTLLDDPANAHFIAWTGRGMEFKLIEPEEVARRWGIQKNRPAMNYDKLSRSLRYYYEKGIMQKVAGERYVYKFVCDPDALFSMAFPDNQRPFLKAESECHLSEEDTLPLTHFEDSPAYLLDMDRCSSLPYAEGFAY
# Sequence of HSF1 (Q00613 whole entry): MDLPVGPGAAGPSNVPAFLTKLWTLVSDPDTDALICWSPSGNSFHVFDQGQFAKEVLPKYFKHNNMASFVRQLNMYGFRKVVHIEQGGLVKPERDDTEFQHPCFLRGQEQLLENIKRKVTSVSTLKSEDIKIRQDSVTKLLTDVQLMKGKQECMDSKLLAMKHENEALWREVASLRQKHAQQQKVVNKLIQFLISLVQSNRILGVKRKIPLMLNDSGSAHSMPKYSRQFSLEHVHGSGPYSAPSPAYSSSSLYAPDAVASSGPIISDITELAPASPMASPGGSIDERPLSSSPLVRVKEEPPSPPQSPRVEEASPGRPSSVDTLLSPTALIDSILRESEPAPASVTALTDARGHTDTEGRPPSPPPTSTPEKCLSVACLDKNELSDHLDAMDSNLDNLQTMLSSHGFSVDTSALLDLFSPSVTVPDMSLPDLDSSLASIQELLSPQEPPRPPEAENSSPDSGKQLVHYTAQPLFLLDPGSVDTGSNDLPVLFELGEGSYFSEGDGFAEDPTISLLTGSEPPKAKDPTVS
# Sequence of ELF4 (Q99607 whole entry): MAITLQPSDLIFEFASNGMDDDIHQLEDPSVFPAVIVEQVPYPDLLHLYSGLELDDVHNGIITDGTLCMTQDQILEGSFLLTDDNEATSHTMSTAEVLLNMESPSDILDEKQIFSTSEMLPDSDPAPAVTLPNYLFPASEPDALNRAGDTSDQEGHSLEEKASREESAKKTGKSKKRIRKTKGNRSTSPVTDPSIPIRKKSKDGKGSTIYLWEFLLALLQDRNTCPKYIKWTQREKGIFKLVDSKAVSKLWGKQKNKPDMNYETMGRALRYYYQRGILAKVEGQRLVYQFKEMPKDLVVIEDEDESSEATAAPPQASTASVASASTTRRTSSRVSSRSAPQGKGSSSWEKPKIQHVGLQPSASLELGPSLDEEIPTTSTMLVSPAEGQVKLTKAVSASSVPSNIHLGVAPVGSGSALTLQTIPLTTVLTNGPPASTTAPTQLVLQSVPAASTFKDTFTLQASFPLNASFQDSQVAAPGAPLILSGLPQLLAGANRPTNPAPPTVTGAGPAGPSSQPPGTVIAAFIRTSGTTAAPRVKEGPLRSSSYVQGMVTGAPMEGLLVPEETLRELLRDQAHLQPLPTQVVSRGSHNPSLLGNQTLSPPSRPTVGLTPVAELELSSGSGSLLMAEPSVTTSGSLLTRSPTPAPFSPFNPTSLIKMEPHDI
sequence,measurement,setting,value
TGGCTA,binding signal,FLI1,"1.15 fold enrichment (6-mer frequency, TF over GST control)"
same,binding signal,ELK1,"1.23 fold enrichment (6-mer frequency, TF over GST control)"
same,binding signal,GABPA,"1.24 fold enrichment (6-mer frequency, TF over GST control)"
same,binding signal,ERG,"1.17 fold enrichment (6-mer frequency, TF over GST control)"
same,binding signal,ELF1,"1.22 fold enrichment (6-mer frequency, TF over GST control)"
same,binding signal,EHF,"1.19 fold enrichment (6-mer frequency, TF over GST control)"
same,binding signal,SPI1,"1.2 fold enrichment (6-mer frequency, TF over GST control)"
same,binding signal,SPIB,"1.31 fold enrichment (6-mer frequency, TF over GST control)"
same,binding signal,ELK3,"1.14 fold enrichment (6-mer frequency, TF over GST control)"
same,binding signal,FEV,"1.22 fold enrichment (6-mer frequency, TF over GST control)"
same,binding signal,ETV5,"1.2 fold enrichment (6-mer frequency, TF over GST control)"
same,binding signal,HSF1,"1.25 fold enrichment (6-mer frequency, TF over GST control)"
same,binding signal,SPIC,"1.25 fold enrichment (6-mer frequency, TF over GST control)"
same,binding signal,ELF4,"1.19 fold enrichment (6-mer frequency, TF over GST control)"
same,binding signal,ELK4,"1.47 fold enrichment (6-mer frequency, TF over GST control)"
same,binding signal,ETV2,"1.23 fold enrichment (6-mer frequency, TF over GST control)"
same,binding signal,ELF3,"1.27 fold enrichment (6-mer frequency, TF over GST control)"
same,binding signal,CRX,"1.35 fold enrichment (6-mer frequency, TF over GST control)"
same,binding signal,ETV1,"1.16 fold enrichment (6-mer frequency, TF over GST control)"
